M1 ag: human M1 muscarinic receptor agonism | activation, % at 3 µM | AID 588814 | CHO-K1 hM1, Fluo-8 calcium fluorescence, agonist mode; 0% DMSO, 100% acetylcholine EC100 | hit rate 0.33% among 360,000;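 active = activation above the run's mean compound activation plus 3 SD, cut at about 16% in these data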;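 also: peak over basal fluorescence ratio within a 140 s kinetic read after compound addition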
Target sequence (P11229 whole entry, looked up): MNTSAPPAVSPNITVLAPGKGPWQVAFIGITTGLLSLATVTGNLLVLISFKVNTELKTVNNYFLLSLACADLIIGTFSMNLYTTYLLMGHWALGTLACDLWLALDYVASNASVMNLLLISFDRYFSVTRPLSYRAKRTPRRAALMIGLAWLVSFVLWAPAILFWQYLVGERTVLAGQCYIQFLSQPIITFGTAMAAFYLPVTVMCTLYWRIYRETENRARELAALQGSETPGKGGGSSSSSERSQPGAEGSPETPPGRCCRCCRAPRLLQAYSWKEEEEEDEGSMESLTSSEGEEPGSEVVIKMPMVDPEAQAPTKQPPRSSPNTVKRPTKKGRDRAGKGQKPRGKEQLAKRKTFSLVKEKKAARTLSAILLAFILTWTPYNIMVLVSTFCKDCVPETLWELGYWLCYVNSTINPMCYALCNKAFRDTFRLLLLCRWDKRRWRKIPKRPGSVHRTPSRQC
M1 PAM: potentiates human M1 receptor response to acetylcholine; P11229; CHO-K1 hM1, Fluo-8 calcium fluorescence, ACh EC20; 0% = ACh EC20, 100% = maximal ACh; activation, % at 3 µM; hit rate 0.088% among 360,000; AID 588819; in the data active = activation above about 19%, passing the limit was not always enough
CHO-K1 Ca antag: nonselective inhibitor or artifact in parental CHO-K1 cells | ATP-induced calcium, Fluo-8 fluorescence | inhibition, % at 3 µM | hit rate 0.6% among 360,000 | AID 602250;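 active = inhibition above a per-plate cutoff, the plate's mean sample inhibition plus 3 SD, cut at about 24% in these data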;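 also: 0% = DMSO plus EC80 ATP and 100% = DMSO alone without ATP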
M1 antag: blocks human M1 muscarinic receptor; CHO-K1 hM1, Fluo-8 calcium fluorescence, ACh EC80 antagonist; inhibition, % at 3 µM; hit rate 1.3% among 360,000;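 active = percent inhibition above its own plate's cutoff, namely the mean of that plate's compound wells plus 3 SD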;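 also: peak over basal fluorescence ratio during 140 s after agonist addition; 0% = ACh EC80 plus DMSO and 100% = DMSO alone without agonist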
CHO-K1 Ca PAM: counter-screen for M1 PAMs: effect in parental CHO-K1 cells; ATP EC20, Fluo-8 calcium fluorescence; 0% at ATP EC20, 100% at ATP max; activation, % at 3 µM; hit rate 0.02% among 360,000; AID 602247;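 active = activation above the run cutoff, the mean activation of all test compounds plus 3 SD, cut at about 40% in these data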;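 also: peak over basal fluorescence ratio in a 140 s read after ATP addition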
M1 ag parental: nonselective activator or artifact in parental CHO-K1 cells; Fluo-8 calcium fluorescence; scaled to maximal ATP response, vehicle zero; hit rate 0.48% among 360,000; activation, % at 3 µM; in the data active = activation above about 15%;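 also: untransfected CHO-K1 host cells lacking M1 receptor as counterscreen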
Numbers without * were called inactive; . = no result given. This is a sample that favours compounds with a hit; in the whole collection about 2.3% have one here.

SMILES	M1 ag	M1 PAM	CHO-K1 Ca antag	M1 antag	CHO-K1 Ca PAM	M1 ag parental
COc1ccccc1Cc1c(C2CCCCC2)nc2ccc(Br)cn12	-3.6	-0.9	-4.8	-10.5	1.7	0.5
O=C(c1cc(COc2ccc(F)cc2Cl)on1)N1CCN(C2CCCCC2)C(=O)C1	2.4	-14.4	17.3	28.4*	-18.6	20.9*
COc1cc(-c2nc3ccccn3c2/N=C/c2ccccc2)ccc1O	26.6*	-5.6	-18.9	-7.5	12.3	0.2
CCOc1ccc(NC(=O)CSc2nc3ccsc3c(=O)n2CCCCCC(=O)O)cc1	-0.5	11.6	-8.4	-23.9	15.6	0.4
O=C(CN1CCCC1)N1c2ccccc2C=Cc2ccccc21	-5.8	-22.2	-22.2	90.0*	8.6	0.7
CC1=NNC(=O)C1C(c1cccc(O)c1)C(C#N)C#N (centres undefined)	-2.7	-8.6	28.8*	22.2	-22.7	0.5
O=C1NC[C@H](c2ccccc2)OC(=O)[C@H](Cc2ccc(F)cc2)C/C=C\C[C@H]1CC(=O)N(CCO)Cc1ccccc1	0.6	-21.2	6.1	41.7*	-7.0	7.7
c1ccc2c(c1)CCN(c1ncnc3c1[nH]c1ccccc13)C2	3.0	-11.1	21.5	43.3*	3.5	11.4
CCCCCCCCCCOC(=O)Cn1c(COc2ccccc2)[n+](C)c2ccccc21	-5.6	-30.0	5.0	69.6*	2.1	0.9
O=C(C1CC(c2ccc(F)cc2)=NO1)N1CCN(c2ccccc2)CC1 (centres undefined)	-2.6	-8.6	12.0	47.2*	-7.4	0.0
Cc1ccc(Sc2ccc(NC(=O)CCN3C(=O)NC4(CCCC4)C3=O)cc2)c(C)c1	-4.9	-14.0	2.6	35.0*	15.7	3.8
O=C(NC(Nc1nc2ccc([N+](=O)[O-])cc2s1)(C(F)(F)F)C(F)(F)F)c1ccccc1Cl	3.9	-10.6	27.9*	18.5	3.6	12.7
CN(CCO)c1cccc2c1S(=O)(=O)N[C@H](Cc1ccccc1)CO2	.	.	-11.9	.	9.9	0.9
OC(C#CCCN1CCCCC1)(c1ccccc1)C1CCCCC1 (centres undefined)	-6.5	-25.0	-0.3	97.4*	1.1	0.9
COc1ccccc1-n1cnnc1SCC(=O)Nc1cccc(S(N)(=O)=O)c1	-3.3	5.4	-11.3	-12.1	14.2	1.2
Cc1ccc(/C=C2/C(=O)N(c3ccccc3)C(=S)N2C)o1	-3.6	8.8	24.5*	-10.2	-15.8	-0.1
COC(=O)CCCCCCCCCC[N+]1(C)CCCCC1	-14.1	-27.0	-2.8	63.5*	16.2	-0.4
Cc1cc(O)ccc1C1(c2ccc(O)cc2C)OC(=O)c2ccccc21	15.3	5.7	12.6	-26.8	10.1	5.8
COc1ccc(C)cc1NC(=O)C(OC(=O)CNC(=O)c1cccc(F)c1)c1ccccc1 (centres undefined)	-6.7	11.5	30.6*	-4.2	-16.4	-0.1
O=C(NCCCNC(=O)c1c(F)cccc1F)c1c(F)cccc1F	-3.5	4.9	-17.6	-4.7	18.6	0.4
O=C(OCC1CCCN2CCCCC12)c1ccc2c(c1)OCO2 (centres undefined)	-8.8	-18.9	7.0	29.1*	4.4	0.3
CCN(c1cccc(C)c1)C(C(=O)Nc1ccc(OC)cc1)c1cc2c(cc1[N+](=O)[O-])OCO2 (centres undefined)	-6.1	6.8	-16.7	-4.1	24.3	0.7
CCCOc1ccc(C(O)(CCC)CCN2CCCCC2)cc1 (centres undefined)	-4.7	-22.6	4.1	66.4*	-2.9	0.5
CC1CCN(C(=O)CN(CCc2ccccc2)S(C)(=O)=O)CC1	-6.1	8.8	4.1	-8.0	-6.4	0.1
CCCNC(=O)c1cc(C2CCCN(S(=O)(=O)c3cccs3)C2)on1 (centres undefined)	-0.6	0.4	-7.5	-9.4	-12.4	1.4
Cc1cccc(C)c1NC(=O)CN1CCN(C(=O)CN2C(=O)NC3(CCCCC3C)C2=O)CC1 (centres undefined)	3.6	28.5*	-10.4	-27.8	-13.1	0.1
Cc1ccc(OCC(=O)NNC(=S)NC(=O)C2CC2)c(C)c1	1.1	3.1	1.7	-0.3	-17.1	5.1
Cc1cc(C)n(C(C)CC(=O)Nc2ccc3c(c2)OCO3)n1 (centres undefined)	-2.8	-4.3	-7.0	6.6	-10.4	0.1
CCC1(c2ccc(F)cc2)NC(=O)N(CC(=O)Nc2cccnc2Cl)C1=O (centres undefined)	16.8*	5.8	-2.6	-4.8	-27.9	8.9
CCn1c(C)nc2c(C)[n+](CC(=O)c3ccc(Br)cc3)ccc21	-9.2	-16.5	23.8*	21.6	-16.6	-0.3
